# Data published in PubChem BioAssay (NCATS).
# Records with an inconclusive call do not appear. A call without a number means that no potency is given here. The source made the active and inactive calls. Calls follow the shape of the dose curve; as a rule, active = well fitted inhibition curve with a large enough effect; inconclusive = small, poorly fitted or top-dose-only effect; inactive = no such curve, though single readings can be large or run the other way. Where a SMILES comes first, the peptide text is derived from it. [ ]: non-standard residue; d: D form.
# Tests used:
# [1] = tested on: Zika virus NS2B-NS3 protease (unlinked complex); assay: Primary screen GU Rhodamine qHTS for Zika virus inhibitors: Unlinked NS2B-NS3 protease assay (AID 1347159); conditions: Recombinant ZIKV NS2B-NS3 protease, Rhodamine110 substrate fluorescence; series mostly up to 107 µM; also: nearly all actives have a fitted effect of over 60% in size
# Procedure, shortened: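 Percent inhibition came from the 15-min rise in Rhodamine110 fluorescence (1.5 microM substrate, ~15% conversion), normalized to no-inhibitor and no-enzyme wells and Hill-fitted. Unlinked protease, 25 nM, pH 8.0 Tris buffer; compounds up to 114 microM, 15-min preincubation.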
# [2] = tested on: Zika virus NS2B-NS3 protease (linked construct); assay: Primary screen NINDS Rhodamine qHTS for Zika virus inhibitors (AID 1347160); conditions: purified NS2B-NS3 protease, Rhodamine110 substrate fluorescence; series mostly up to 57.1 µM; also: nearly all actives have a fitted effect of over 55% in size
# Procedure, shortened: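 Rhodamine110-peptide cleavage (1.5 µM substrate) by 25 nM linked NS2B-NS3 enzyme at pH 8.0 (Tris, Tween 20), after 15 min RT preincubation with compounds; 15-min fluorescence change normalized to controls and Hill-fitted.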
Structure (SMILES),Potency [1],Potency [2]
CC(C)C1=CC2=CCC3[C@](C)(CCC[C@@]3(C)C(=O)O)C2CC1O (stereo partly specified),inactive,inactive
COc1cc(C/C(=C/NC(C)=O)N(CC(=O)Cc2ccccc2)C(C)=O)cc2c1OCO2,inactive,inactive
CC(=O)N[C@H](Cc1ccc(O)cc1)C(=O)N[C@H](CCCN=C(N)N)C(=O)N[C@H](Cc1ccccc1)C(N)=O (Ac-[dY]-[dR]-[dF]-NH2),inactive,inactive
